Here are results for 16 compounds from PubChem BioAssay.

For experiment [1], the system named is XIP peptide (Xip251-270) binding. Kind of experiment: XIP fragment 251-270 binding compounds – biochemical, small-molecule microarray, fluorescence 635/667 nm, 0.1 µg/mL protein, primary screen (AID 1182). As to conditions: fluorescent protein binding, 635 nm, higher = more signal, called active from +8 up or from −8 down.
The subject of another experiment is XIP peptide (Xip251-270). Nature of the experiment: compounds binding XIP fragment 251-270 – biochemical, small-molecule microarray, fluorescence 635/667 nm, 0.5 µg/mL protein, primary screen (AID 1183). Conditions: fluorescence 635 nm, higher = more signal.
The nature of experiment [2]: blood-stage malaria parasite viability loss – strain 3D7, DAPI fluorescence, 100 nL, primary screen (AID 1184).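 Further: parasites grown inside human red blood cells in medium with human serum.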 As to conditions: P. falciparum 3D7 growth, 3 d, higher = more signal.
Experiment [3] addresses Homeobox protein Hox-A13 (Mus musculus) (UniProt Q62424). Kind of experiment: disruptors of Hoxa13 oligonucleotide interaction – biochemical, fluorescence polarization, labeled oligonucleotide, primary screen (AID 1185). As to conditions: Hoxa13:DNA binding, 15 min, higher = more signal, called active from +8 up or from −8 down. (In general: Fluorescence polarisation rises when a labelled molecule tumbles more slowly, as on binding a larger partner.)

A short description of experiment [4]: blockers of DNA damage checkpoint Chk1 activation – imaging, HeLa, hydroxyurea, phospho-Chk1 antibody, percent positive cells, primary screen (AID 1186). Conditions: hydroxyurea-induced phospho-Chk1 immunofluorescence imaging, higher = more signal.
A short description of experiment [5]: blockers of DNA damage checkpoint Chk1 activation – imaging, HeLa, hydroxyurea, phospho-Chk1 nuclear intensity, primary screen (AID 1187). As to conditions: hydroxyurea-induced phospho-Chk1 immunofluorescence imaging, higher = more signal.

The source made the active and inactive calls. Unless noted, how the calls were made is not given here.

Sequence of Homeobox protein Hox-A13 (Mus musculus) (Q62424 whole entry, looked up): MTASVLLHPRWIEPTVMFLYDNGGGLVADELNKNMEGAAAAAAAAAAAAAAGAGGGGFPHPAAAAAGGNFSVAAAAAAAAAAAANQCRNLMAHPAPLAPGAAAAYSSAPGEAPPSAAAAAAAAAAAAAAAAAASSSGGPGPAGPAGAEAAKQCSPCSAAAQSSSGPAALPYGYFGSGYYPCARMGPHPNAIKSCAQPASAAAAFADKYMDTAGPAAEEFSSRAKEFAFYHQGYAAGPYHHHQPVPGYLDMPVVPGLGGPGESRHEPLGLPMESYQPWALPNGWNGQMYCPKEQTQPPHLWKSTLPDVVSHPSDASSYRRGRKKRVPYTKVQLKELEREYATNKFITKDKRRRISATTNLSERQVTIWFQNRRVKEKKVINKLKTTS

For `NC(=O)NCC#Cc1ccc2c(c1)[C@]1(C(=O)N2)[C@H](c2ccc(O)cc2)N2[C@H](c3ccccc3)[C@H](c3ccccc3)OC(=O)[C@H]2[C@@H]1C(=O)N1CCCCCCC1`, the results for the composite z-score (in experiment [1]; in the experiment on XIP peptide (Xip251-270)) were 0.145 (inactive) and 0.469, respectively. Also, the z-score was 0.308 in experiment [2], 1.52 (inactive) in experiment [3], -0.374 (inactive) in experiment [4] and -0.693 (inactive) in experiment [5].
As to `CCc1cc2c(nc1CC)CCN(CCC(C)=NO[C@@H](C)c1cc(-c3c(C)cc(C)cc3C)no1)C2`, the composite z-score in experiment [1] is -0.712 (inactive); in the experiment on XIP peptide (Xip251-270) it was 0.325. The z-score in experiment [2] was 0.319; in experiment [3] it was -2.85 (inactive).
On to `CC(=O)OC[C@H]1O[C@H](CCON=C(C)CCN2CCc3nc(-c4ccccc4)c(-c4ccccc4)cc3C2)C=C[C@@H]1OC(C)=O`, for which the composite z-score in experiment [1] was 0.583 (inactive); with XIP peptide (Xip251-270) it was -0.0332. Further, the z-score in experiment [2] is -0.697; in experiment [3], -4.36 (inactive).
`COCCOC(=O)N1C(=O)[C@@]2(c3cc(C#CCNC(N)=O)ccc31)[C@H](c1ccc(O)cc1)N1[C@H](c3ccccc3)[C@H](c3ccccc3)OC(=O)[C@H]1[C@@H]2C(=O)N1CCCCCCC1`: the results for the composite z-score (in experiment [1]; with XIP peptide (Xip251-270)) were 0.348 (inactive) and 0.561, respectively. Besides, the z-score in experiment [2] was -0.0743; in experiment [3] it was -0.578 (inactive); in experiment [4] it was 0.149 (inactive); in experiment [5], 0.452 (inactive).
In the case of `CN1C(=O)C2C=CC(C(O)c3ccc(Br)cc3)N(N(c3ccccc3)c3ccccc3)C2C1=O` (configuration not stated), the composite z-score in experiment [1] was 0.654 (inactive); with XIP peptide (Xip251-270), 0.266. The z-score in experiment [2] is -0.233; in experiment [3], -0.704 (inactive); in experiment [4], 0.63 (inactive); in experiment [5] it was 0.0215 (inactive).
Turning to `CCOC(=O)C[C@H]1[C@H](OC(=O)c2cc3ccccc3oc2=O)[C@@H](NC(=O)c2ccc3ccccc3n2)c2cc(OCCCO)ccc2N1C(=O)c1ccccc1`, the figures for the composite z-score (in experiment [1]; with XIP peptide (Xip251-270)) were 0.26 (inactive) and -0.224, respectively. Also, the z-score was -2.07 in experiment [2], -0.763 (inactive) in experiment [3], 0.22 (inactive) in experiment [4] and 0.249 (inactive) in experiment [5].
In the case of `CCOC(=O)C[C@H]1[C@H](OC(=O)c2ccc(C(=O)c3ccccc3)cc2)[C@@H](NC(=O)c2ccc(-c3ccccc3)cc2)c2cc(OCCCO)ccc2N1C(=O)c1ccc2ccccc2n1`, the composite z-score in experiment [1] was 1.25 (inactive); in the experiment with XIP peptide (Xip251-270), 0.388. For the same compound, the z-score is -1.04 in experiment [2], -0.834 (inactive) in experiment [3], -0.916 (inactive) in experiment [4] and -0.596 (inactive) in experiment [5].
Consider `CC(C)=C1C(=O)C(c2ccccc2)=C2CN3C(=O)N(CCc4ccccc4)C(=O)[C@]3(Cc3ccc(F)cc3)[C@H]21`, for which the results for the composite z-score (in experiment [1]; with XIP peptide (Xip251-270)) were -0.391 (inactive) and -0.27, respectively. Further, the z-score in experiment [2] is -0.418; in experiment [3], -2.1 (inactive); in experiment [4], 0.0852 (inactive); in experiment [5], 0.314 (inactive).
In the case of `COC(=O)[C@@H]1N=C(c2ccc(OCCCO)cc2)O[C@@H]1c1ccccc1N=[N+]=[N-]`, the composite z-score in experiment [1] is 0.82 (inactive); in the experiment with XIP peptide (Xip251-270), 0.806. For the same compound, the z-score in experiment [2] is -1.43; in experiment [3] it was -3.65 (inactive); in experiment [4] it was -0.292 (inactive); in experiment [5], -0.269 (inactive).
Regarding `CN1C(=O)C2C=CC(C(O)c3ccc(I)cc3)N(NC(=O)OC(C)(C)C)C2C1=O` (configuration not stated), the composite z-score is 0.0031 (inactive) in experiment [1] and 0.575 in the experiment with XIP peptide (Xip251-270). Further, the z-score was -0.711 in experiment [2], -2.75 (inactive) in experiment [3], 0.256 (inactive) in experiment [4] and 0.078 (inactive) in experiment [5].
As for `C=CC[C@]1(C(=O)NCc2ccccc2)N=C(c2ccc(OCCCO)cc2)O[C@H]1c1ccccc1`, the results for the composite z-score (in experiment [1]; with XIP peptide (Xip251-270)) were 1.55 (inactive) and 0.776, respectively. The z-score in experiment [2] was -2.05; in experiment [3], -6.34 (inactive); in experiment [4] it was 0.0635 (inactive); in experiment [5] it was 0.896 (inactive).
For the compound `O=C1NC(=O)C2C1C=CC(C(O)Cc1ccccc1)N2Nc1ccccn1` (configuration not stated), the values for the composite z-score (in experiment [1]; in the experiment with XIP peptide (Xip251-270)) were -0.0757 (inactive) and 0.804, respectively. Moreover, the z-score in experiment [2] was 0.396; in experiment [3] it was -3.75 (inactive); in experiment [4] it was -0.349 (inactive); in experiment [5] it was -0.306 (inactive).
Turning to `CC(C)C[C@@H]1NC(=O)[C@H]2C[C@@H](C(=O)NCCCCCCN(C)C)[C@@H](c3cccc(OCCO)c3)N2C1=O`, the composite z-score in experiment [1] is 2.09 (inactive); in the experiment with XIP peptide (Xip251-270) it was 0.905. Further, the z-score in experiment [2] is 0.063; in experiment [3] it was -4 (inactive); in experiment [4] it was -0.111 (inactive); in experiment [5], 0.186 (inactive).
Consider `C=CCOC(=O)[C@H]1[C@@H]2C(=O)O[C@@H](c3ccccc3)[C@@H](c3ccccc3)N2[C@@H](c2ccc(OCCOC(=O)[C@H]3C[C@H]4C(=O)N5CCC[C@H]5C(=O)N4[C@H]3c3cccc(OCCO)c3)cc2)[C@]12C(=O)Nc1ccc(I)cc12`, for which the composite z-score was 2.54 (inactive) in experiment [1] and 0.829 with XIP peptide (Xip251-270). Besides, the z-score in experiment [2] was -0.139; in experiment [3], -1.27 (inactive); in experiment [4], -0.576 (inactive); in experiment [5], -0.305 (inactive).
As for `O[C@@H](Cc1ccccc1)[C@H]1C2C=CCCC(c3ccccc3)=C2CN1Cc1cccc(Cl)c1` (some centres not stated), the composite z-score in experiment [1] is -0.241 (inactive); with XIP peptide (Xip251-270), 0.27. For the same compound, the z-score in experiment [2] is 0.514; in experiment [3] it was -5.87 (inactive); in experiment [4], -0.215 (inactive); in experiment [5], 0.0934 (inactive).
As for `O=C1C[C@]2(c3ccc([N+](=O)[O-])cc3)C(=O)N(CCN3CCOCC3)c3cc(CO)ccc3[C@H]2N1CC12CC3CC(CC(C3)C1)C2`, the composite z-score in experiment [1] is 0.288 (inactive); with XIP peptide (Xip251-270) it was -0.307. For the same compound, the z-score in experiment [2] was -0.226; in experiment [3], -2.32 (inactive); in experiment [4], 0.416 (inactive); in experiment [5], 0.394 (inactive).
